Source: PubChem BioAssay (NCATS)
Where “and” joins values, the source holds several entries; their conditions need not be identical. Identical values can stand only once. Results filed as inconclusive are left out. Values without a mark were called inactive. Calls of active or inactive are those of the source. Calls follow the shape of the dose curve; as a rule, active = well fitted inhibition curve with a large enough effect; inconclusive = small, poorly fitted or top-dose-only effect; inactive = flat fitted curve, though single readings scatter.

Tests used:
TAB109 = test: qHTS profiling for inhibitors of Plasmodium falciparum proliferation (AID 504749); also: potency is read from the fitted curve at half-maximal effect; conditions: P. falciparum in erythrocytes, SYBR Green DNA, 72 h; series mostly up to 28.7 µM
Summary of the method: (§1)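 Infected RBCs, 0.3% parasitemia/2.5% Hct final; cpd 72 h, 37 C, 5% CO2; lysis buffer with saponin/triton/SYBR Green I, o/n RT dark; FI 485/535; norm. to artemisinin (0.29 uM) and DMSO.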

TAB113 = test: as above; conditions: P. falciparum in erythrocytes, SYBR Green DNA, 72 h; series mostly up to 28.7 µM
Summary of the method: as §1

TAB165 = test: as above; conditions: P. falciparum in erythrocytes, SYBR Green DNA, 72 h; series mostly up to 28.7 µM
Summary of the method: as §1

HaCat [1] = test: Cytotoxic Profiling of Annotated Libraries Using Quantitative High-Throughput Screening (AID 1296008); conditions: Five cell lines viability, CellTiter-Glo ATP luminescence, 48-72 h; max response: stronger effect = lower value; also: potency is read from the fitted curve at half-maximal effect; as to max response: % is scaled to controls: 0 for no effect and ±100 for the full control effect
Summary of the method: (§2)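 Cytotoxicity was measured as CellTiter-Glo ATP luminescence, read after 10 min at room temperature. Compound treatment of the cells lasted 48 or 72 hr at 37 degrees Celsius in a qHTS format.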

KB-3-1 = test: as above; conditions: Five cell lines viability, CellTiter-Glo ATP luminescence, 48-72 h; max response: stronger effect = lower value
Summary of the method: as §2

HEK293 = test: as above; conditions: Five cell lines viability, CellTiter-Glo ATP luminescence, 48-72 h; max response: stronger effect = lower value
Summary of the method: as §2

W2 = test: qHTS profiling for inhibitors of Plasmodium falciparum proliferation (AID 504749); also: potency is read from the fitted curve at half-maximal effect; conditions: P. falciparum in erythrocytes, SYBR Green DNA, 72 h; series mostly up to 28.7 µM
Summary of the method: as §1

NIH3T3 = test: Cytotoxic Profiling of Annotated Libraries Using Quantitative High-Throughput Screening (AID 1296008); conditions: Five cell lines viability, CellTiter-Glo ATP luminescence, 48-72 h; max response: stronger effect = lower value; also: potency is read from the fitted curve at half-maximal effect; as to max response: % is scaled to controls: 0 for no effect and ±100 for the full control effect
Summary of the method: as §2

CRL-7250 = normal cell line; test: as above; conditions: Five cell lines viability, CellTiter-Glo ATP luminescence, 48-72 h; max response: stronger effect = lower value
Summary of the method: as §2

HACAT [2] = test: qHTS assay to identify novel small-molecules to repurpose for Merkel cell carcinoma treatment (AID 1296009); conditions: MCC and control cell lines, CellTiter-Glo viability, 72 h; at 44.8 µM (top of the series) unless noted
Summary of the method: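 72 hr, 37 degree celsius; NPC 8-pt / MIPE 11-pt dose response; compound pinned in DMSO; CellTiter-Glo, 10 min RT, luminescence; normalized to no-cell and DMSO controls.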
Also: nearly all actives have a fitted effect of over 60% in size.

SMILES: CCCCN(CCCC)CC(O)c1cc(Cl)cc2c1-c1ccc(Cl)cc1/C2=C/c1ccc(Cl)cc1 (stereo unspecified)
- Potency (TAB109): 0.0126 µM (active)
- Potency (TAB113): 0.0056 µM (active)
- Potency (TAB165): 0.0079 µM (active)
- max response (HaCat [1]): -7.84%
- max response (KB-3-1): -7.25%

SMILES: CC(CN1c2ccccc2Sc2ccccc21)N(C)C (stereo unspecified)
- Potency (TAB109): inactive
- Potency (TAB113): inactive
- Potency (TAB165): inactive
- Potency (HEK293): 11.9 µM (active)
- max response (HaCat [1]): 3.18%
- max response (KB-3-1): 7.29%

SMILES: C[C@](N)(Cc1ccc(O)cc1)C(=O)O
- Potency (TAB109): inactive
- Potency (TAB113): inactive
- Potency (TAB165): inactive
- Potency (W2): inactive

SMILES: CCN(CC)CCNC(=O)c1c(C)[nH]c(/C=C2\C(=O)Nc3ccc(F)cc32)c1C
- Potency (TAB109): 8.91 µM (active)
- Potency (TAB113): 10 µM (active)
- Potency (TAB165): 7.08 µM (active)
- Potency (W2): 4.26 µM (active)
- Potency (HEK293): 8.41 µM (active)
- max response (KB-3-1): -5.42%
- max response (NIH3T3): -10.6%

SMILES: CC(=O)c1ccc2c(c1)N(CCCN(C)C)c1ccccc1S2
- Potency (TAB109): inactive
- Potency (TAB113): inactive
- Potency (TAB165): inactive
- Potency (W2): 1.02 µM (active)
- max response (NIH3T3): 1.48%

SMILES: Cc1c(O)cccc1C(=O)N[C@@H](CSc1ccccc1)[C@H](O)CN1C[C@H]2CCCC[C@H]2C[C@H]1C(=O)NC(C)(C)C
- Potency (TAB113): 12.6 µM (active)
- Potency (TAB165): 10 µM (active)
- Potency (W2): 8.49 µM (active)

SMILES: C[C@]12C[C@H](O)[C@H]3[C@@H](CCC4=CC(=O)CC[C@@]43C)[C@@H]1CC[C@@H]2C(=O)CO
- Potency (W2): inactive
- max response (CRL-7250): 3.36%
- outcome (HEK293): inactive
- max response (HaCat [1]): 1.38%

SMILES: CCN(CC)CCSC(=O)C(c1ccccc1)c1ccccc1
- Potency (TAB109): inactive
- Potency (TAB113): inactive
- Potency (TAB165): inactive
- max response (CRL-7250): -12.1%
- max response (HaCat [1]): -3.95%
- max response (KB-3-1): 12.2% and -4.64%
- max response (NIH3T3): -1.72%

SMILES: CN1CCCCC1CCN1c2ccccc2Sc2ccc(S(C)=O)cc21 (stereo unspecified)
- Potency (TAB113): inactive
- Potency (W2): 1.9 µM (active)
- outcome (CRL-7250): inactive
- outcome (HaCat [1]): inactive
- max response (KB-3-1): -15.2% and 0.424%
- max response (NIH3T3): -18.7%
- outcome (HACAT [2]): inactive

SMILES: O=C1Nc2ccc(Cl)cc2[C@@](C#CC2CC2)(C(F)(F)F)O1
- max response (CRL-7250): -9.32% and 4.5%
- outcome (HaCat [1]): inactive
- max response (KB-3-1): 17.8% and -24.9%
- max response (NIH3T3): 3.57%
- outcome (HACAT [2]): inactive

SMILES: CN1CCN(C2Cc3ccccc3Sc3ccc(Cl)cc32)CC1 (stereo unspecified)
- Potency (TAB165): 12.6 µM (active)
- Potency (W2): 3.79 µM (active)
- max response (CRL-7250): -15.1%
- outcome (HaCat [1]): inactive
- max response (KB-3-1): 6.06%
- max response (NIH3T3): -9.64%
- outcome (HACAT [2]): inactive

SMILES: CSc1ccc2c(c1)C(N1CCN(C)CC1)Cc1ccccc1S2 (stereo unspecified)
- Potency (TAB165): 12.6 µM (active)
- Potency (W2): 5.36 µM (active)
- Potency (HEK293): 16.8 µM (active)
- outcome (HaCat [1]): inactive
- max response (KB-3-1): 0.66%
- outcome (HACAT [2]): inactive

SMILES: Nc1ncnc2c1ncn2[C@@H]1O[C@H](CO)[C@@H](O)[C@H]1O
- Potency (TAB109): inactive
- Potency (TAB113): inactive
- Potency (TAB165): inactive
- Potency (W2): inactive
- outcome (CRL-7250): inactive
- max response (HEK293): 1.55%
- outcome (HaCat [1]): inactive
- outcome (HACAT [2]): inactive

SMILES: CC(=O)O[C@@]12CO[C@@H]1C[C@H](O)[C@@]1(C)C(=O)[C@H](O)C3=C(C)[C@@H](OC(=O)[C@H](O)[C@@H](NC(=O)OC(C)(C)C)c4ccccc4)C[C@@](O)([C@@H](OC(=O)c4ccccc4)[C@H]21)C3(C)C
- Potency (HEK293): 0.0021 µM (active)
- Potency (KB-3-1): 0.0073 µM (active)
- Potency (NIH3T3): 0.0084 µM (active)

SMILES: NC1[C@H]2CN(c3nc4c(cc3F)c(=O)c(C(=O)O)cn4-c3ccc(F)cc3F)C[C@@H]12 (stereo partly specified)
- Potency (HEK293): 15 µM (active)
- Potency (NIH3T3): 16.8 µM (active)

SMILES: Nc1ccc(S(=O)(=O)Nc2nccs2)cc1
- Potency (TAB109): inactive
- Potency (TAB113): inactive
- Potency (TAB165): inactive
- Potency (W2): inactive
- max response (CRL-7250): 0.415% and -2.54%
- max response (HEK293): 3.95% and -4.18%
- max response (HaCat [1]): -0.23% and -23.1%
- max response (NIH3T3): 0.16% and -3.65%

SMILES: CNCCC(Oc1ccc(C(F)(F)F)cc1)c1ccccc1 (stereo unspecified)
- Potency (TAB165): 11.2 µM (active)
- Potency (W2): 3.79 µM (active)
- max response (KB-3-1): 2.04%

SMILES: [Cl][In]([Cl])[Cl]
- Potency (W2): 7.57 µM (active)
- max response (HEK293): 1.84%
- max response (KB-3-1): 0.288% and -3.71%
- max response (NIH3T3): -11.3%

SMILES: CC(=O)Oc1ccc(C2(c3ccc(OC(C)=O)cc3)C(=O)Nc3ccccc32)cc1
- Potency (TAB109): inactive
- Potency (TAB113): inactive
- Potency (TAB165): inactive
- Potency (W2): inactive
- max response (HEK293): 1.93%
- max response (HaCat [1]): -16.5%
- max response (KB-3-1): -1.67% and 11.5%
- max response (NIH3T3): -14.8%

SMILES: OCCN1CCN(CCCN2c3ccccc3Sc3ccc(Cl)cc32)CC1
- Potency (W2): 3.22 µM (active)
- Potency (HEK293): 11.9 µM (active)

SMILES: CC1(C)Oc2ccc(C#N)cc2[C@@H](N2CCCC2=O)[C@@H]1O
- outcome (CRL-7250): inactive
- max response (HEK293): -3.16%
- max response (KB-3-1): -0.98% and -8.03%
- max response (NIH3T3): -6.15%

SMILES: CN(C)CCCN1c2ccccc2Sc2ccc(Cl)cc21
- Potency (TAB165): 8.91 µM (active)
- Potency (W2): 1.07 µM (active)
- max response (KB-3-1): -6.48%
